PubChem BioAssay (NCATS)
“And” between values parts separate entries of the source, which are not always exact repeats. Equal entries are not always repeated. Results filed as inconclusive are left out. The source made the active and inactive calls. Unless noted, the call rests on the fitted dose curve.

Columns and labels:
[1] = target: Alpha-galactosidase (Coffea arabica) (UniProt Q42656); assay: Counterscreen for Glucocerebrosidase Inhibitors: qHTS Assay for Coffee Bean alpha-Galactosidase at pH 4.5 (AID 957; active means well fitted curve in the direction sought with a large enough effect; an effect the other way counts as inactive or inconclusive;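 further: plate controls were enzyme alone for no effect and no enzyme for full effect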)
Alpha-galactosidase (Coffea arabica), sequence (Q42656 whole entry, looked up): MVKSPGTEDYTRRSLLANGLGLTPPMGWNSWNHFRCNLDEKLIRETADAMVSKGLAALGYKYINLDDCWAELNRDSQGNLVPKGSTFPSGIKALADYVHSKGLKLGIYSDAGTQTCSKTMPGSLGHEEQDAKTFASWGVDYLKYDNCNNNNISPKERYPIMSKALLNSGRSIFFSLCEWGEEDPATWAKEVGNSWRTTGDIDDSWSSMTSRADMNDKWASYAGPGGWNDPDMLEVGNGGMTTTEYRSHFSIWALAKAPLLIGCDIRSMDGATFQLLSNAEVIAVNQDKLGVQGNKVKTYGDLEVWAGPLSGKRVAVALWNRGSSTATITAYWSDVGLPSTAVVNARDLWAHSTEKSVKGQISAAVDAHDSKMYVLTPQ
How it was run: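 Green coffee bean enzyme (2 nM final) was incubated with compounds (0.7 nM to 77 uM) and 4-methylumbelliferyl alpha-D-galactopyranoside (80 uM final) in 50 mM citric acid, 0.005% Tween-20, pH 4.5, 20 min at room temperature; AC50 from Hill fits.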

[2] = target: Alpha-galactosidase (Coffea arabica) (UniProt Q42656); assay: Counterscreen for Glucocerebrosidase Inhibitors: qHTS Assay for Coffee Bean alpha-Galactosidase at pH 5.9 (AID 998; active means well fitted curve in the direction sought with a large enough effect; an effect the other way counts as inactive or inconclusive;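 further: plate controls were uninhibited enzyme for no effect and no-enzyme basal signal for full effect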)
How it was run: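 Green coffee bean enzyme (2 nM final) was incubated with compounds (0.7 nM–77 uM) and 4-methylumbelliferyl alpha-D-galactopyranoside (80 uM) in citrate buffer pH 5.9, 20 min at room temperature. High-pH stop; fluorescence 365/440 nm; AC50 from Hill fits.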

[3] = Validation screen for inhibitors of Lassa infection (AID 463096); further: on the % scale 0 is the no-effect control and ±100 the full control effect
[4] = Inducers of the Endoplasmic Reticulum Stress Response (ERSR) in human glioma: Validation (AID 504836; active means well fitted curve in the direction sought with a large enough effect; an effect the other way counts as inactive or inconclusive; further: 0% is about no effect)
How it was run: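 Stably transfected U87-MG human glioma cells carrying a GRP78-based luminescent sensor were seeded at 1000 cells/well, pin-dosed with compounds and incubated 16 h. Luciferase reagent was then added, and end-point luminescence was read after 10 min at room temperature.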

[5] = qHTS for Inhibitors of the Functional Ribonucleoprotein Complex (vRNP) of Lassa (LASV) Arenavirus: LASV Primary Screen - GLuc reporter signal (AID 1347082; calls by dose curve; tested in HEK293 reporter line; further: on the % scale 0 is the no-effect control and ±100 the full control effect; nearly all actives have a fitted effect of over 60% in size)
[6] = qHTS for Inhibitors of the Functional Ribonucleoprotein Complex (vRNP) of Lassa (LASV) Arenavirus: Viability assay - alamar blue signal for LASV Primary Screen (AID 1347083; calls by dose curve; tested in HEK293 reporter line; further: on the % scale 0 is the no-effect control and ±100 the full control effect; nearly all actives have a fitted effect of over 80% in size)
[7] = qHTS for Inhibitors of the Functional Ribonucleoprotein Complex (vRNP) of Lymphocytic Choriomeningitis Arenaviruses (LCMV): Viability assay - alamar blue signal for LCMV Primary Screen (AID 1347085; calls by dose curve; tested in HEK293 reporter line; further: on the % scale 0 is the no-effect control and ±100 the full control effect; nearly all actives have a fitted effect of over 80% in size)
[8] = target: Nucleoprotein (Lymphocytic choriomeningitis virus (strain Armstrong)) (UniProt P09992); assay: qHTS for Inhibitors of the Functional Ribonucleoprotein Complex (vRNP) of Lymphocytic Choriomeningitis Arenaviruses (LCMV): LCMV Primary Screen - GLuc reporter signal (AID 1347086); further: on the % scale 0 is the no-effect control and ±100 the full control effect; nearly all actives have a fitted effect of over 70% in size
Nucleoprotein (Lymphocytic choriomeningitis virus (strain Armstrong)), sequence (P09992 whole entry, looked up): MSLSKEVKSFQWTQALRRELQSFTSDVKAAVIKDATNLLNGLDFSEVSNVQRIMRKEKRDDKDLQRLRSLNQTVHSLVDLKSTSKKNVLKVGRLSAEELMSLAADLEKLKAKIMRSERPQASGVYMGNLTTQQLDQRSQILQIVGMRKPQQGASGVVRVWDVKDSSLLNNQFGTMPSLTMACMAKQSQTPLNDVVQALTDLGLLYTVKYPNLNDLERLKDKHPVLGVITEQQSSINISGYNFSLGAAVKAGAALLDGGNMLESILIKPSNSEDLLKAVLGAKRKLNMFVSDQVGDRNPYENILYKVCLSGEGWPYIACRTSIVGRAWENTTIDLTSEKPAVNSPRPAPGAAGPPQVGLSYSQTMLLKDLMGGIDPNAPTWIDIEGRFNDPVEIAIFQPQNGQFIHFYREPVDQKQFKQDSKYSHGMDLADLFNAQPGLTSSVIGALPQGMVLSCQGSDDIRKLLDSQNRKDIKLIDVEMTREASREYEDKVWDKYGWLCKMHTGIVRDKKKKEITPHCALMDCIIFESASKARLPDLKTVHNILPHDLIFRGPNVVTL

[9] = Primary qHTS for Huh7 cytotoxicity: counterscreen for inhibitors of MERS-S pseudotyped particle cell entry (AID 1479147); settings: outcome: dose series up to 57.1 µM unless noted; on activity change, negative = cytotoxicity: on the % scale 0 is the no-effect control and ±100 the full control effect
[10] = Primary qHTS for inhibitors of MERS-S pseudo-typed particle cell entry (AID 1479149); further: nearly all actives have a fitted effect of over 60% in size; further: potency means the concentration at half of the fitted maximal effect
[11] = Primary qHTS for Vero E6 cytotoxicity: counterscreen for inhibitors of SARS-S pseudo-typed particle cell entry (AID 1479150); settings: outcome: dose series up to 57.1 µM unless noted; on activity change, negative = cytotoxicity: on the % scale 0 is the no-effect control and ±100 the full control effect
[12] = Cytotoxicity counterscreen for inhibitors of SARS-CoV-2 cell entry (AID 1645845); further: nearly all actives have a fitted effect of over 50% in size; on activity change, negative = cytotoxicity: on the % scale 0 is the no-effect control and ±100 the full control effect
How it was run: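 Expi293F/hACE2 cells seeded overnight; cpd pin-transferred in DMSO, 1 h preincubation, + media, 48 h 37 C 5% CO2; ATPLite 1step luminescence; normalized to cells and no cells.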

[13] = Primary qHTS to identify inhibitors of SARS-CoV-2 cell entry (AID 1645846); settings: activity change, negative = inhibition: at 57.1 µM (top of the series) unless noted; further: nearly all actives have a fitted effect of over 45% in size
How it was run: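 HEK293 cells stably expressing human ACE2, pre-treated 1 h with compound, then infected with MLV particles pseudotyped with Wuhan-Hu-1 spike (C-terminal 19-aa truncation). Luciferase luminescence after 48 h at 37 °C, normalised to spike PP and bald PP.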

[14] = Primary qHTS for inhibitors of SARS-S pseudo-typed particle cell entry (AID 1479145); further: nearly all actives have a fitted effect of over 45% in size; further: potency means the concentration at half of the fitted maximal effect
[15] = Confirmatory qHTS to identify inhibitors of SARS-CoV-2 cell entry (AID 1645844); further: potency means the concentration at half of the fitted maximal effect; nearly all actives have a fitted effect of over 45% in size
How it was run: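 HEK293-ACE2 cells (Expi293F stably expressing human ACE2) were pretreated with compounds for 1 hr at 37C, then infected with MLV-based particles carrying Wuhan-Hu-1 spike (C-terminal 19-aa truncation). Luciferase luminescence read after 48 hr; normalized to spike PP (100%) and bald PP (0%).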

[16] = VSVG counterscreen qHTS to identify inhibitors of SARS-CoV-2 cell entry (AID 1645847); further: potency means the concentration at half of the fitted maximal effect; nearly all actives have a fitted effect of over 65% in size
How it was run: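 HEK293-ACE2 cells (Expi293F, human ACE2) pretreated 1 h with compound, then infected with MLV-based VSV-G pseudotyped particles for 48 h at 37 C; luciferase luminescence normalized to VSV-G PP and bald PP wells.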

C[N+]1(CCCCC[N+]2(C)CCCC2)CCCC1
inactive: outcome [1] | outcome [2] | Potency [3] | outcome [4] | Potency [5] | Potency [6] | Potency [7] | Potency [8] | outcome [9] | Potency [10] | outcome [11] | Potency [12]

CCC(=O)NCC[C@@H]1CCc2ccc3c(c21)CCO3
inactive: Potency [5] | Potency [6] | Potency [7] | Potency [8] | outcome [9] | Potency [10] | outcome [11] | Potency [12]
-26.7%: activity change, negative = inhibition [13]

NC[C@H]1O[C@H](O[C@H]2[C@@H](O)[C@@H](O[C@H]3O[C@H](CO)[C@@H](O)[C@H](N)[C@@H]3O)[C@H](N)C[C@@H]2N)[C@H](N)C[C@H]1O
inactive: Potency [5] | Potency [6] | Potency [7] | Potency [8] | activity change, negative = inhibition [14] -1.32% [at 11.4 µM] | outcome [9] inactive [at 11.4 µM] | outcome [10] inactive [at 11.4 µM] | outcome [11] inactive [at 11.4 µM]
-15.5% [at 11.3 µM]: activity change, negative = inhibition [13]

Nc1cccc2c1C(=O)N(C1CCC(=O)NC1=O)C2=O (configuration not stated)
inactive: Potency [5] | Potency [6] | Potency [7] | Potency [8] | outcome [9] | Potency [10] | outcome [11] | Potency [12]

NCCCNCCCCNC(=O)C(O)NC(=O)CCCCCCN=C(N)N (configuration not stated)
inactive: Potency [5] | Potency [6] | Potency [7] | Potency [8] | outcome [9] | Potency [10] | outcome [11] | Potency [12]

COC(=O)C[C@](O)(CCCC(C)(C)O)C(=O)O[C@@H]1C(OC)=C[C@]23CCCN2CCc2cc4c(cc2[C@H]13)OCO4
active: Potency [14] 3160 nM | Potency [10] 891 nM | Potency [15] 136 nM | Potency [16] 68.1 nM
inactive: Potency [5] | Potency [6] | Potency [7] | Potency [8] | outcome [9] | Potency [12]

N#CC(c1ccc(Cl)cc1)c1c(Cl)cc(-n2ncc(=O)[nH]c2=O)cc1Cl (configuration not stated)
inactive: Potency [5] | Potency [6] | Potency [7] | Potency [8] | outcome [9] | outcome [11] | Potency [12]
active: Potency [15] 13.6 nM | Potency [16] 21500 nM

O=[N+]([O-])c1c(Cl)cccc1-c1c[nH]cc1Cl
inactive: Potency [5] | Potency [6] | Potency [7] | Potency [8] | outcome [9] | outcome [11]

CO[C@@H]1[C@H](OC(=O)/C=C/C=C/C=C/C=C/C(=O)O)CC[C@]2(CO2)[C@H]1[C@@]1(C)O[C@@H]1CC=C(C)C
inactive: Potency [5] | Potency [6] | Potency [7] | Potency [8] | outcome [9] | Potency [10] | outcome [11] | Potency [12]

CC(=O)Nc1cccc(-n2c(=O)n(C3CC3)c(=O)c3c(Nc4ccc(I)cc4F)n(C)c(=O)c(C)c32)c1
inactive: Potency [5] | Potency [6] | Potency [7] | Potency [8] | outcome [9] | Potency [10] | outcome [11] | Potency [12]

CC1(C)CCC(CN2CCN(c3ccc(C(=O)NS(=O)(=O)c4ccc(NCC5CCOCC5)c([N+](=O)[O-])c4)c(Oc4cnc5[nH]ccc5c4)c3)CC2)=C(c2ccc(Cl)cc2)C1
-9.23% and -30%: activity change, negative = inhibition [13]
inactive: Potency [5] | Potency [6] | Potency [7] | Potency [8] | outcome [9] | Potency [10] | outcome [11] | Potency [12]

CCCNS(=O)(=O)Nc1ncnc(OCCOc2ncc(Br)cn2)c1-c1ccc(Br)cc1
inactive: Potency [5] | Potency [6] | Potency [7] | Potency [8] | outcome [9] | Potency [10] | outcome [11] | Potency [12]

Cc1ccccc1O
-10.9% [at 114 µM]: activity change, negative = inhibition [13]
inactive: Potency [5] | Potency [6] | Potency [7] | Potency [8] | outcome [9] | Potency [10] | outcome [11] | Potency [12]

O=C(O)c1nc(=O)[nH]c(=O)[nH]1
inactive: Potency [5] | Potency [6] | Potency [7] | Potency [8] | outcome [9] inactive [at 0.573 µM] | outcome [10] inactive [at 0.573 µM] | activity change, negative = cytotoxicity [11] 2.99% [at 0.573 µM] | Potency [12]

CC(=O)[C@H]1CC[C@H]2[C@@H]3CCC4=CC(=O)CC[C@]4(C)[C@H]3CC[C@]12C
active: Potency [15] 24100 nM | Potency [16] 17100 nM
inactive: outcome [1] | outcome [2] | Potency [3] | outcome [4] | Potency [5] | Potency [6] | Potency [7] | Potency [8] | outcome [9] | outcome [11]

C[C@H]1COc2c(N3CCN(C)CC3)c(F)cc3c(=O)c(C(=O)O)cn1c23
inactive: Potency [5] | Potency [6] | Potency [7] | Potency [8] | outcome [9] | Potency [10] | outcome [11] | Potency [12]
-10.7% and -28.1%: activity change, negative = inhibition [13]
